Test results reported in PubChem BioAssay (Tox21).
Records with an inconclusive call do not appear. Where a call stands in place of a potency, no number is given. Some compounds were tested as several samples or in several runs, with calls that do not always agree. The source made the active and inactive calls. The call rests on the fitted dose curve.

Legend:
[1] = molecular target: Acetylcholinesterase (Homo sapiens) (UniProt P22303); test: Acetylcholinesterase (AChE) small molecule antagonists: colormetric cell-based qHTS assay (AID 1347395); further: nearly all actives have a fitted effect of over 30% in size; further: potency means the concentration at half of the fitted maximal effect
Chain of Acetylcholinesterase (Homo sapiens) (P22303 whole entry, looked up): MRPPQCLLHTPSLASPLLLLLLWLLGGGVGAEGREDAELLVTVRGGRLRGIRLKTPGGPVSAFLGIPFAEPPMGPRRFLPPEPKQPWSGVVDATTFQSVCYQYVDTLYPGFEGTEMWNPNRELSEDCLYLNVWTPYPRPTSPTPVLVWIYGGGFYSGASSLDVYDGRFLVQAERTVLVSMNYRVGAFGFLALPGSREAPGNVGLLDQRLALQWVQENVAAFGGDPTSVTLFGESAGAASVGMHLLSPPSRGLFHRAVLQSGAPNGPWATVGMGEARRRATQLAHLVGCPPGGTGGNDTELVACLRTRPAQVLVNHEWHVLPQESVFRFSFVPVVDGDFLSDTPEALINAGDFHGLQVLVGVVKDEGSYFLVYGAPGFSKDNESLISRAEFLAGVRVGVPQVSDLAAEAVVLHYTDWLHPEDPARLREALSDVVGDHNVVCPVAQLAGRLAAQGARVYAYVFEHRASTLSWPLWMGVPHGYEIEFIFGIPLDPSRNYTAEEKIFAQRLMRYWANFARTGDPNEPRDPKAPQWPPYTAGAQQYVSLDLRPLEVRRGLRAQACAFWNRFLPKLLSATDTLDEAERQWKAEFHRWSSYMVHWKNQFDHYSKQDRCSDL
Summary of the method: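 SH-SY5Y cells, plated overnight at 37 C, were exposed to compounds for 30 min at 37 C and 5% CO2. Acetylthiocholine plus DTNB was then added, and thiocholine from endogenous AChE was quantified colorimetrically after 90 min at 37 C.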

[2] = molecular target: Acetylcholinesterase (Homo sapiens) (UniProt P22303); test: Acetylcholinesterase (AChE) small molecule antagonists: enzyme-based qHTS assay (AID 1347397); settings: Potency: AChE enzyme activity inhibition; outcome: AChE enzyme activity inhibition; further: nearly all actives have a fitted effect of over 55% in size; further: potency means the concentration at half of the fitted maximal effect
Summary of the method: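 Compound or DMSO vehicle was pin-transferred onto recombinant human AChE (50 mU/mL as dispensed) and left 30 min at room temperature. Acetylthiocholine with DTNB then started the reaction, read colorimetrically 10 min later.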

[3] = molecular target: Acetylcholinesterase (Homo sapiens) (UniProt P22303); test: Acetylcholinesterase (AChE) small molecule antagonists: fluorescence cell-based qHTS assay (AID 1347398); settings: Potency: AChE activity; outcome: AChE activity; further: nearly all actives have a fitted effect of over 50% in size; further: potency means the concentration at half of the fitted maximal effect
Summary of the method: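 Using neuroblastoma SH-SY5Y cells as the enzyme source, test chemicals are preincubated 30 min at 37 C; AChE-driven acetylthiocholine cleavage is then quantified by thiocholine-dependent Thiolite Green fluorescence after 40 min at room temperature.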

[4] = molecular target: Acetylcholinesterase (Homo sapiens) (UniProt P22303); test: Acetylcholinesterase (AChE) small molecule antagonists: enzyme-based qHTS assay with human liver microsomes (AID 1347399); settings: Potency: qHTS inhibition; outcome: qHTS inhibition; further: nearly all actives have a fitted effect of over 60% in size
Summary of the method: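 Recombinant human AChE (50 mU/mL in the enzyme mix) and human liver microsomes (0.25 mg/mL final) were preincubated with compound and NADPH (0.25 mg/mL final) for 30 min at 37 C. Acetylthiocholine/DTNB was then added; thiocholine was read colorimetrically after 10 min at room temperature.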

SMILES | Potency [1] | Potency [2] | Potency [3] | Potency [4] | activity, negative = inhibition [1] | activity change, negative = inhibition [2] | activity change, negative = inhibition [3] | activity change, negative = inhibition [4]
CCCCCCCCCCCCCC[n+]1ccccc1 | 31.7 µM (active) | 56.4 µM (active) | 20 µM (active) | inactive | – | – | – | –
C=C(C)c1cccc(C(C)(C)N=C=O)c1 | inactive | inactive | inactive | inactive | – | – | – | –
NS(=O)(=O)c1cc2c(cc1Cl)NC(C1CC3C=CC1C3)NS2(=O)=O (stereo not given) | inactive | inactive | inactive | inactive | – | – | – | –
C[C@H]1[C@H]2CC[C@H]3[C@@H]4CC=C5C[C@@H](N(C)C)CC[C@]5(C)[C@H]4CC[C@]23CN1C | inactive | inactive | inactive | inactive | – | – | – | –
CCCCN1CCCC[C@H]1C(=O)Nc1c(C)cccc1C | inactive | inactive | inactive | inactive | – | – | – | –
Oc1ccc(Oc2ccccc2)cc1 | inactive | inactive | inactive | inactive | – | – | – | –
O=C(c1ccccc1)c1ccccc1O | inactive | inactive | inactive | inactive | – | – | – | –
CC1(C)CC(O)CC(C)(C)N1 | inactive | inactive | inactive | inactive | – | – | – | –
C=CCc1ccc(O)c(OC)c1 | inactive | inactive | inactive | inactive | – | – | – | –
O=C[O][Al]([O]C=O)[O]C=O | inactive | inactive | inactive | inactive | – | – | – | –
CC(CO)(CO)C(=O)O | inactive | inactive | inactive | inactive | – | – | – | –
O=C(NCCc1c[nH]c2ccccc12)c1cccnc1 | inactive | inactive | inactive | inactive | – | – | – | –
Nc1ccc2c(c1)CN1C(=O)c3ccccc3C1=N2 | – | – | – | – | -3.06% [at 23.6 µM] (inactive) | 1.39% [at 23.6 µM] (inactive) | -15.4% [at 23.8 µM] (inactive) | 6.82% [at 23.6 µM] (inactive)
Oc1cn2c(n1)Nc1ccc(Cl)c(Cl)c1C2 | – | – | – | – | -9.64% [at 23.6 µM] (inactive) | 0.842% [at 23.6 µM] (inactive) | -3.43% [at 23.8 µM] (inactive) | 0.168% [at 23.6 µM] (inactive)
NC(=O)N1C(=O)C(C(=O)c2cc(Cl)cs2)c2cc(F)c(Cl)cc21 (stereo not given) | inactive | inactive | inactive | inactive | – | – | – | –
Nc1cc(-c2ccncc2)c[nH]c1=O | inactive | inactive | inactive | inactive | – | – | – | –
CC(=O)[C@@]1(O)CC[C@H]2[C@@H]3C[C@H](C)C4=CC(=O)CC[C@]4(C)[C@H]3CC[C@@]21C | inactive | inactive | inactive | inactive | – | – | – | –
COc1cccc(O)c1 | inactive | inactive | inactive | inactive | – | – | – | –
CC(NN)c1ccccc1 (stereo not given) | – | – | – | – | 1.5% [at 23.6 µM] (inactive) | 0.277% [at 23.6 µM] (inactive) | 0.294% [at 23.8 µM] (inactive) | 1.27% [at 23.6 µM] (inactive)
CCN(CC)CCNC(=O)c1cc(S(C)(=O)=O)ccc1OC | inactive | inactive | inactive | inactive | – | – | – | –
CCCc1ccc(OCC(=O)N2CCN(C(=O)COc3ccc(CCC)cc3OC)CC2)c(OC)c1 | inactive | inactive | inactive | inactive | – | – | – | –
C=C(C)[C@H]1CC=C(C)C(=O)C1 | inactive | inactive | inactive | inactive | – | – | – | –
O=C(O)COc1nn(Cc2ccccc2)c2ccccc12 | inactive | inactive | inactive | inactive | – | – | – | –
CCOc1ccc(NC(N)=O)cc1 | inactive | inactive | inactive | inactive | – | – | – | –
CCC(O)OC(O)CC (stereo not given) | inactive | inactive | inactive | inactive | – | – | – | –

SMILES | Potency [1] | Potency [2] | Potency [3] | Potency [4] | activity, negative = inhibition [1] | activity change, negative = inhibition [2] | activity change, negative = inhibition [3] | activity change, negative = inhibition [4]
O=c1cc(-c2ccccc2)oc2ccccc12 | inactive | inactive | inactive | inactive | – | – | – | –
Nc1nc2c(ncn2COC(CO)CO)c(=O)[nH]1 | inactive | inactive | inactive | inactive | – | – | – | –
CCCCCCCCC(CCCCCC)C(=O)O (stereo not given) | inactive | inactive | inactive | inactive | – | – | – | –
CCCCCCC(O)CCOC(C)=O (stereo not given) | inactive | inactive | inactive | inactive | – | – | – | –
CC[C@H](C)C(=O)O[C@H]1C[C@@H](C)C=C2C=C[C@H](C)[C@H](CC[C@@H]3C[C@@H](O)CC(=O)O3)[C@H]21 | inactive | inactive | inactive | inactive | – | – | – | –
O=C1OC(=O)c2cccc3cccc1c23 | inactive | inactive | inactive | inactive | – | – | – | –
N#CCC(=O)O | inactive | inactive | inactive | inactive | – | – | – | –
C[C@H]1C[C@H]2[C@@H]3CCC4=CC(=O)C=C[C@]4(C)[C@@]3(F)[C@@H](O)C[C@]2(C)[C@@]1(O)C(=O)COP(=O)(O)O | inactive | inactive | inactive | inactive | – | – | – | –
CC(=O)c1ccc([N+](=O)[O-])cc1 | inactive | inactive | inactive | inactive | – | – | – | –
CCCCOC(=O)CO | inactive | inactive | inactive | inactive | – | – | – | –
Cc1cccc(OCCOc2cccc(C)c2)c1 | inactive | inactive | inactive | inactive | – | – | – | –
CCCCOC(=O)c1ccc(O)cc1 | inactive | inactive | 36 µM (active) and inactive | inactive | – | – | – | –
CC(C)(CCC(=O)O)C(=O)O | inactive | inactive | inactive | inactive | – | – | – | –
COC(=O)c1cc(Cl)ccc1NS(=O)(=O)C(F)(F)F | inactive | inactive | inactive | inactive | – | – | – | –
CC(Cl)COP(=O)(OCC(C)Cl)OCC(C)Cl (stereo not given) | inactive | inactive | inactive | inactive | – | – | – | –
CC(=O)C(=O)O | inactive | inactive | inactive | inactive | – | – | – | –
O=C(c1ccccc1)c1ccc2n1CCC2C(=O)O (stereo not given) | inactive | inactive | inactive | inactive | – | – | – | –
Cc1cc(C2(c3cc(C)c(O)cc3C)OS(=O)(=O)c3ccccc32)c(C)cc1O | inactive | inactive | inactive | inactive | – | – | – | –
CCC(C)c1cc(C(C)(C)C)c(O)c(C(C)(C)C)c1 (stereo not given) | inactive | inactive | inactive | inactive | – | – | – | –
CN(C)c1ccc(CCO)cc1 | inactive | inactive | inactive | inactive | – | – | – | –
CN(C)CCc1c[nH]c2ccc(C[C@H]3COC(=O)N3)cc12 | inactive | inactive | inactive | inactive | – | – | – | –
O=C(O)Cc1c[nH]c2ccccc12 | inactive | inactive | inactive | inactive | – | – | – | –
OC1OCCOC1O (stereo not given) | inactive | inactive | inactive | inactive | – | – | – | –
CCCCCCCCn1sc(Cl)c(Cl)c1=O | inactive | inactive | inactive | inactive | – | – | – | –
CN(C)Cc1ccccc1 | inactive | inactive | inactive | inactive | – | – | – | –

SMILES | Potency [1] | Potency [2] | Potency [3] | Potency [4] | activity, negative = inhibition [1] | activity change, negative = inhibition [2] | activity change, negative = inhibition [3] | activity change, negative = inhibition [4]
O=S(=O)(O)c1ccc2ccccc2c1 | inactive | inactive | inactive | inactive | – | – | – | –
CC(C)(C)c1n[nH]c(=S)n(N)c1=O | inactive | inactive | inactive | inactive | – | – | – | –
Nc1c(I)cc(I)c(C(=O)N(CCC(=O)O)c2ccccc2)c1I | inactive | inactive | inactive | inactive | – | – | – | –
Cc1c(OCC(F)(F)F)ccnc1CS(=O)c1nc2ccccc2[nH]1 (stereo not given) | inactive | inactive | inactive | inactive | – | – | – | –
O=C1NCC2(CCN(CCc3ccccc3)CC2)O1 | inactive | inactive | inactive | inactive | – | – | – | –
Cc1cccc(C)c1NC(=O)c1ccc(N)cc1 | inactive | inactive | inactive | inactive | – | – | – | –
CC(C)CCCCCCOC(=O)c1ccc(C(=O)OCCCCCCC(C)C)c(C(=O)OCCCCCCC(C)C)c1 | inactive | inactive | inactive | inactive | – | – | – | –
O=c1n(CCO)c(=O)n(CCO)c(=O)n1CCO | inactive | inactive | inactive | inactive | – | – | – | –
CC(C)=NNC(N)=S | inactive | inactive | inactive | inactive | – | – | – | –
C[Si]1(C)O[Si](C)(C)O[Si](C)(C)O[Si](C)(C)O1 | inactive | inactive | inactive | inactive | – | – | – | –
CCCCCCCCCCC=CC1CC(=O)OC1=O (stereo not given) | inactive | inactive | inactive | inactive | – | – | – | –
O=C(COc1ccc(Cl)cc1)N1CCN(Cc2ccc3c(c2)OCO3)CC1 | inactive | inactive | inactive | inactive | – | – | – | –
CSc1cnc(C)cn1 | inactive | inactive | inactive | inactive | – | – | – | –
O=C1C(N(CO)C(=O)NCO)N(CO)C(=O)N1CO (stereo not given) | inactive | inactive | inactive | inactive | – | – | – | –
COS(=O)(=O)C(F)(F)F | inactive | inactive | inactive | inactive | – | – | – | –
COC1CCC=CO1 (stereo not given) | inactive | inactive | inactive | inactive | – | – | – | –
C1CCCNCC1 | inactive | inactive | inactive | inactive | – | – | – | –
O=S(=O)(Oc1ccc(Cl)cc1Cl)c1ccccc1 | inactive | inactive | inactive | inactive | – | – | – | –
CCC(C)(CCC(C)C)C(=O)[O][Sn]([CH3])([CH3])[O]C(=O)C(C)(CC)CCC(C)C (stereo not given) | inactive | inactive | inactive | inactive | – | – | – | –
CC(C)(C)C(=O)NCCCC(=O)O | inactive | inactive | inactive | inactive | – | – | – | –
CC1CCC(C(C)C)C(O)C1 (stereo not given) | inactive | inactive | inactive | inactive | – | – | – | –
CC(C)=CCl | inactive | inactive | 22.7 µM (active) and inactive | inactive | – | – | – | –
NC(=O)N[C@@H](CCC(=O)O)C(=O)O | inactive | inactive | inactive | inactive | – | – | – | –
O=C(O)c1ccc(OCCN2CCCCC2)cc1 | inactive | inactive | inactive | inactive | – | – | – | –
NC(=O)NC1NC(=O)NC1=O (stereo not given) | inactive | inactive | inactive | inactive | – | – | – | –
